# Laboratory results from PubChem BioAssay (NCI).
# The panel holds about 83,000 compounds, 20% with a hit somewhere; the sample as a whole holds those more often.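 Testing used 96-well plates and a 48-hour single-concentration exposure. Example: -40 means 40% of the starting cells died.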 Active and inactive are the calls of the source. The calls were made as follows: active = growth percent below 10; inactive = the rest.
# Tested on: T-47D breast
# Assay: NCI-60 one-dose screen, 48 h (100 = growth as untreated, 0 = no growth, -100 = all killed)
# Conditions: 10 µM unless noted
row,Compound,growth
1,OCC1C2C=CC(C2)C1CO (stereo not given),153% (inactive)
2,Fc1ccc(Cc2ccc(F)cc2)cc1,101% (inactive)
3,O=c1ccc2cc3ccccc3cc2[nH]1,96.9% (inactive)
4,COc1ccc(-c2nn(-c3ccccc3)cc2/C=C/C(=O)OCc2cn(-c3ccc(F)c(Cl)c3)nn2)cc1,48.3% (inactive)
5,COc1ccccc1N1CCN(CCn2c(=O)c3c(c4ccccc4n3C)n(C)c2=O)CC1,64.4% (inactive)
6,CCCCCCCCCCNC(=O)CCl,41.1% (inactive)
7,N=S(=O)(NC(=O)c1ccc(Cl)cc1Cl)c1ccc(Br)s1 (stereo not given),103% (inactive)
8,CCOC(=O)/C=C/C(=O)[C@H](CC(C)C)NC(=O)[C@H](Cc1ccccc1)NC(=O)OCc1ccccc1,8.32% (active)
9,COC1/C=C\OC2(C)Oc3c(C)c(O)c4c(O)c(c(CN(C)CCO)c(O)c4c3C2=O)NC(=O)/C(C)=C\C=C/C(C)C(O)C(C)C(O)C(C)C(OC(C)=O)C1C (stereo not given),89.3% (inactive)
10,COc1nc2c(cc1S(=O)(=O)c1ccccc1)CCc1c-2cnn1Cc1ccccc1,16.3% (inactive)
11,O=S(=O)(NCCCNc1cc(-c2cn(-c3ccccc3)nc2-c2ccccc2)ccn1)c1ccc(C(F)(F)F)cc1,38.7% (inactive)
12,N#CC1=C(N)Oc2c(ccc3ccccc23)C1c1cccs1 (stereo not given),64.3% (inactive)
13,CCN(CC)CCCNc1cc(OC)cc2nc3cc(Cl)ccc3nc12,29.8% (inactive)
14,O=C(CN1CCN(c2cc3c(cc2F)c(=O)c(C(=O)O)cn3C2CC2)CC1)Nc1nc(-c2ccc(Cl)cc2)cs1,40.2% (inactive)
15,O=C1CC(c2nc3ccccc3[nH]2)CN1C1CCCCC1 (stereo not given),95.6% (inactive)
16,COc1cc(OC)c(/C=C/c2cc[n+](C)c3ccccc23)c(OC)c1,9.89% (active)
17,CCN(CC)c1ccc(CNc2cc(C)nc3ccc(OC)cc23)cc1,80% (inactive)
18,CCCCCN(CCCCC)CCC[C@@H](C)[C@H]1CC[C@H]2[C@@H]3[C@H](OCCCN)C[C@@H]4C[C@H](OCCCN)CC[C@]4(C)[C@H]3C[C@H](OCCCN)[C@]12C,68.1% (inactive)
19,COc1cc(OC)c(/C=C/S(=O)(=O)Cc2ccc(OC)c(N)n2)c(OC)c1,44.8% (inactive)

row,Compound,growth
1,CC(=O)C1=C(O)C=C2Oc3c(C(=O)/C=C/c4cc(C(F)(F)F)cc(C(F)(F)F)c4)c(O)c(C)c(O)c3[C@]2(C)C1=O,-18.7% (active)
2,Cc1cc(Nc2nc(N3CCOCC3)nc3ccccc23)n[nH]1,72.5% (inactive)
3,COc1cc(OC)c(/C=C/C(=O)c2c(OC)cc(OC)cc2OC)c(OC)c1,13% (inactive)
4,c1ccc(CSc2ncnc3nc[nH]c23)nc1,107% (inactive)
5,CN1CCOCCOCCOc2ccccc2NC(=O)c2nc(cnc2N)-c2ccc(cc2)S1(=O)=O,80.1% (inactive)
6,COc1cc(/C=N/N(C)C)ccc1O,94.4% (inactive)
7,O=C(/C=C/c1ccc(B(O)O)cc1)/C=C/c1ccc(B(O)O)cc1,27% (inactive)
8,CCC(=O)OCc1cccc(OC)c1,95.3% (inactive)
9,COc1cnc2c(c1)C(=O)c1c-2n(CCCBr)c(=O)c2cc([N+](=O)[O-])ccc12,2.87% (active)
10,C/C(=C(/c1ccc(O)cc1)c1ccc(OCCN2CCCC2)cc1)c1ccccc1,28.5% (inactive)
11,CCCCCCCCCc1cc(CN2CCCCC2)c(O)c(CN2CCCCC2)c1,19.8% (inactive)
12,CCCCN(CC)CCCCCCCCCCN1CCCc2cc(OC)ccc21,93.6% (inactive)
13,COc1cc(NC(N)=NCC(C)(C)COc2ccc(C(F)(F)F)cc2)cnc1C#N,30.3% (inactive)
14,COc1ccc2nc(NC(=O)c3cccnc3Nc3cc(OC)c(OC)c(OC)c3)sc2c1,-7.17% (active)
15,CCN(CC)CCC(=O)c1ccc(OC)c2ccccc12,29.1% (inactive)
16,COc1ccc(/C=C2\N=C3Sc4cc(Cl)ccc4C(=O)N3C2=O)cc1,92% (inactive)
17,Nc1c(C(=O)Nc2ccccc2)sc2nc3c(cc12)CN(CCc1ccccc1)CC3,88.1% (inactive)
18,CC(C)Oc1nc2c(c(=O)n(C)c(=O)n2C)n1C,90.3% (inactive)

# Tested on: BT-549 breast
# Assay: as above
# Conditions: 10 µM unless noted
row,Compound,growth
1,OCC1C2C=CC(C2)C1CO (stereo not given),98.7% (inactive)
2,Fc1ccc(Cc2ccc(F)cc2)cc1,128% (inactive)
3,O=c1ccc2cc3ccccc3cc2[nH]1,108% (inactive)
4,COc1ccc(-c2nn(-c3ccccc3)cc2/C=C/C(=O)OCc2cn(-c3ccc(F)c(Cl)c3)nn2)cc1,101% (inactive)
5,COc1ccccc1N1CCN(CCn2c(=O)c3c(c4ccccc4n3C)n(C)c2=O)CC1,99.3% (inactive)
6,CCCCCCCCCCNC(=O)CCl,49% (inactive)
7,N=S(=O)(NC(=O)c1ccc(Cl)cc1Cl)c1ccc(Br)s1 (stereo not given),99.5% (inactive)
8,CCOC(=O)/C=C/C(=O)[C@H](CC(C)C)NC(=O)[C@H](Cc1ccccc1)NC(=O)OCc1ccccc1,69.2% (inactive)
9,COC1/C=C\OC2(C)Oc3c(C)c(O)c4c(O)c(c(CN(C)CCO)c(O)c4c3C2=O)NC(=O)/C(C)=C\C=C/C(C)C(O)C(C)C(O)C(C)C(OC(C)=O)C1C (stereo not given),105% (inactive)
10,COc1nc2c(cc1S(=O)(=O)c1ccccc1)CCc1c-2cnn1Cc1ccccc1,62.8% (inactive)
11,O=S(=O)(NCCCNc1cc(-c2cn(-c3ccccc3)nc2-c2ccccc2)ccn1)c1ccc(C(F)(F)F)cc1,71.2% (inactive)
12,N#CC1=C(N)Oc2c(ccc3ccccc23)C1c1cccs1 (stereo not given),25% (inactive)
13,CCN(CC)CCCNc1cc(OC)cc2nc3cc(Cl)ccc3nc12,2.46% (active)
14,O=C(CN1CCN(c2cc3c(cc2F)c(=O)c(C(=O)O)cn3C2CC2)CC1)Nc1nc(-c2ccc(Cl)cc2)cs1,26.3% (inactive)
15,O=C1CC(c2nc3ccccc3[nH]2)CN1C1CCCCC1 (stereo not given),97.7% (inactive)
16,COc1cc(OC)c(/C=C/c2cc[n+](C)c3ccccc23)c(OC)c1,24% (inactive)
17,CCN(CC)c1ccc(CNc2cc(C)nc3ccc(OC)cc23)cc1,79.6% (inactive)
18,CCCCCN(CCCCC)CCC[C@@H](C)[C@H]1CC[C@H]2[C@@H]3[C@H](OCCCN)C[C@@H]4C[C@H](OCCCN)CC[C@]4(C)[C@H]3C[C@H](OCCCN)[C@]12C,55% (inactive)
19,COc1cc(OC)c(/C=C/S(=O)(=O)Cc2ccc(OC)c(N)n2)c(OC)c1,8.17% (active)

row,Compound,growth
1,CC(=O)C1=C(O)C=C2Oc3c(C(=O)/C=C/c4cc(C(F)(F)F)cc(C(F)(F)F)c4)c(O)c(C)c(O)c3[C@]2(C)C1=O,-29.6% (active)
2,Cc1cc(Nc2nc(N3CCOCC3)nc3ccccc23)n[nH]1,61.5% (inactive)
3,COc1cc(OC)c(/C=C/C(=O)c2c(OC)cc(OC)cc2OC)c(OC)c1,33.4% (inactive)
4,c1ccc(CSc2ncnc3nc[nH]c23)nc1,122% (inactive)
5,C=C(CN1CCN(c2cccc(C(F)(F)F)n2)CC1)c1ccc(C(=O)Nc2ccccc2N)cc1,22.8% (inactive)
6,CN1CCOCCOCCOc2ccccc2NC(=O)c2nc(cnc2N)-c2ccc(cc2)S1(=O)=O,48.1% (inactive)
7,COc1cc(/C=N/N(C)C)ccc1O,105% (inactive)
8,O=C(/C=C/c1ccc(B(O)O)cc1)/C=C/c1ccc(B(O)O)cc1,-11.8% (active)
9,CCC(=O)OCc1cccc(OC)c1,103% (inactive)
10,COc1cnc2c(c1)C(=O)c1c-2n(CCCBr)c(=O)c2cc([N+](=O)[O-])ccc12,25.5% (inactive)
11,C/C(=C(/c1ccc(O)cc1)c1ccc(OCCN2CCCC2)cc1)c1ccccc1,64% (inactive)
12,CCCCCCCCCc1cc(CN2CCCCC2)c(O)c(CN2CCCCC2)c1,70.1% (inactive)
13,CCCCN(CC)CCCCCCCCCCN1CCCc2cc(OC)ccc21,89.3% (inactive)
14,COc1cc(NC(N)=NCC(C)(C)COc2ccc(C(F)(F)F)cc2)cnc1C#N,75.4% (inactive)
15,COc1ccc2nc(NC(=O)c3cccnc3Nc3cc(OC)c(OC)c(OC)c3)sc2c1,-90.5% (active)
16,CCN(CC)CCC(=O)c1ccc(OC)c2ccccc12,79.6% (inactive)
17,COc1ccc(/C=C2\N=C3Sc4cc(Cl)ccc4C(=O)N3C2=O)cc1,114% (inactive)
18,Nc1c(C(=O)Nc2ccccc2)sc2nc3c(cc12)CN(CCc1ccccc1)CC3,104% (inactive)
19,CC(C)Oc1nc2c(c(=O)n(C)c(=O)n2C)n1C,109% (inactive)
